Data on 1 sequence can be found in publication PMC7862700, “An all-to-all approach to the identification of sequence-specific readers for epigenetic DNA modifications on cytosine”.

Common to all, as to test: DAPPL (digital affinity profiling via proximity ligation, sequencing); 10 mM Tris-HCl pH 7.5, 50 mM NaCl, 1 mM DTT, 4% glycerol, room temperature, 30 min; GST-TFs on glutathione beads, 16-mer random dsDNA library, 0.1% formaldehyde crosslink after washing; high values mean tight binding
One assay concerns the target T1, FLI1 (Homo sapiens, UniProt Q01543 1-452).
T1 sequence: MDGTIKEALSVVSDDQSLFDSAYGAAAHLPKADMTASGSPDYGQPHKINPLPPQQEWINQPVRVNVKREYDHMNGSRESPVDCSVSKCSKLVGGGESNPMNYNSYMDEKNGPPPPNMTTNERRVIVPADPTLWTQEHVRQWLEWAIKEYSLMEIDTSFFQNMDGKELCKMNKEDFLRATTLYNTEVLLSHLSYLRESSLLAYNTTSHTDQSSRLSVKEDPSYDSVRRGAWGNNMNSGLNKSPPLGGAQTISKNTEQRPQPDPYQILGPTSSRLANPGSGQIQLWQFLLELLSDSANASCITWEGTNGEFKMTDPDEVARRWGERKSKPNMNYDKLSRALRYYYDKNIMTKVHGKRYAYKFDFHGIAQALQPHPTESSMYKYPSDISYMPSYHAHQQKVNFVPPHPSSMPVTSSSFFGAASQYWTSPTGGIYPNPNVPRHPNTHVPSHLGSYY
The note with it: protein: recombinant; tags: N-terminal GST; dsDNA, one strand shown. In outline:
(§1)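 Pools were built from human transcription factors expressed in yeast as GST fusions, captured on glutathione beads and DNA-barcoded, along with a tag-only sample. Incubation with 200 nmole of a 16-mer random double-stranded DNA library lasted 30 min at room temperature in Tris/NaCl/DTT/glycerol buffer, and was followed by washing, 0.1% formaldehyde crosslinking, proximity ligation, PCR amplification and Illumina NextSeq500 sequencing. Binding signal is the quotient of each hexamer's read frequency for a factor and its frequency for the tag-only sample.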

A further assay deals with T2, ELK1 (Homo sapiens, UniProt P19419 1-428).
T2 sequence: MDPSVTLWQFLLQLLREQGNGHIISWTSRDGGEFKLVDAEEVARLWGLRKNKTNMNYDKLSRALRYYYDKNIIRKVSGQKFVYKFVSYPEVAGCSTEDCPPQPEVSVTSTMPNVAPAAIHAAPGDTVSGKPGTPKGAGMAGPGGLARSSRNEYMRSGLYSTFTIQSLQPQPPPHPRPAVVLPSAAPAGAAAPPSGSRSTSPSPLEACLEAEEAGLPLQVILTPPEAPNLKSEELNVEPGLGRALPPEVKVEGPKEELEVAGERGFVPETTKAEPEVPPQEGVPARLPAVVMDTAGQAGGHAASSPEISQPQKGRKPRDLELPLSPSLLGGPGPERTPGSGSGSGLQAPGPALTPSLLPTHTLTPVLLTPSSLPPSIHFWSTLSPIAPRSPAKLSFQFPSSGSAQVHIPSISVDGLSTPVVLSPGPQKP
The note with it: protein: recombinant; tags: N-terminal GST; dsDNA, one strand shown. In a few lines: as §1

The target of the next assay is T3, GABPA (Homo sapiens, UniProt Q06546 1-454).
T3 sequence: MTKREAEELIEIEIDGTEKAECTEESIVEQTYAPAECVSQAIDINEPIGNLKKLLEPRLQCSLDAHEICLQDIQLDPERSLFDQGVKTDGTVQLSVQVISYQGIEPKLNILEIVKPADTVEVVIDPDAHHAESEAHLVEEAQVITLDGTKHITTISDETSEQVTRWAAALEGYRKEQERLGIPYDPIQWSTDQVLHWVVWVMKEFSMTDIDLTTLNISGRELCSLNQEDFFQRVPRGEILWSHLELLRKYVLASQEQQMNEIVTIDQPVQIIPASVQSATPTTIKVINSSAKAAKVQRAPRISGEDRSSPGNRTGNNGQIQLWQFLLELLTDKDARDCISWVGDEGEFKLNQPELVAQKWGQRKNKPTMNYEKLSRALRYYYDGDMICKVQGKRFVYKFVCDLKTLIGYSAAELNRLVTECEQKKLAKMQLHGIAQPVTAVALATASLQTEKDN
The settings on record: protein: recombinant; tags: N-terminal GST; dsDNA, one strand shown. In outline: as §1

A further assay concerns the target T4, ERG (Homo sapiens, UniProt P11308 1-479).
T4 sequence: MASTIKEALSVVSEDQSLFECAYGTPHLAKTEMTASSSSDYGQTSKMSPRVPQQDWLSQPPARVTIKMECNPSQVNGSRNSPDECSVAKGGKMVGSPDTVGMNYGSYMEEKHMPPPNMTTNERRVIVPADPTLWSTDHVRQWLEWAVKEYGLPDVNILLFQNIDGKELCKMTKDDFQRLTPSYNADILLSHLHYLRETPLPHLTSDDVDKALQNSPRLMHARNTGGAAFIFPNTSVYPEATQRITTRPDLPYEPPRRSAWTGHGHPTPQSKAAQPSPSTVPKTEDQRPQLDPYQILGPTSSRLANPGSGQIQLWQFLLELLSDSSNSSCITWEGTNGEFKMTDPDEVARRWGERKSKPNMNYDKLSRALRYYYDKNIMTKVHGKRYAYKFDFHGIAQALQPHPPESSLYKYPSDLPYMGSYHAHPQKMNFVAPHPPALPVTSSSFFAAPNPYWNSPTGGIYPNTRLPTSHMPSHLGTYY
The note with it: protein: recombinant; tags: N-terminal GST; dsDNA, one strand shown. In outline:
as §1

Another assay deals with ELF1 (Homo sapiens, UniProt P32519 1-619). The settings on record: protein: recombinant; tags: N-terminal GST; dsDNA, one strand shown. In a few lines:
as §1

Another assay addresses T5, EHF (Homo sapiens, UniProt Q9NZC4 1-300).
T5 sequence: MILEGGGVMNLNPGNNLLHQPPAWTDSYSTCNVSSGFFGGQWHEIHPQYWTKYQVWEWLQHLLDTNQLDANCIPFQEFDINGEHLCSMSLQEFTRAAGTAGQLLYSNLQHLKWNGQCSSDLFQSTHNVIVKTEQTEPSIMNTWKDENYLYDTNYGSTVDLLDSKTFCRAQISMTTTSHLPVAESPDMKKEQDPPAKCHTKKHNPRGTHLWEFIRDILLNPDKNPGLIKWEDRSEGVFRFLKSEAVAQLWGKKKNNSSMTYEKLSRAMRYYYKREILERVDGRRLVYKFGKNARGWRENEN
The note with it: protein: recombinant; tags: N-terminal GST; dsDNA, one strand shown. In a few lines:
as §1

In a further assay the target is SPI1 (Homo sapiens, UniProt P17947 1-270). The note with it: protein: recombinant; tags: N-terminal GST; dsDNA, one strand shown. In a few lines:
as §1

The next assay deals with SPIB (Homo sapiens, UniProt Q01892 1-262). The note with it: protein: recombinant; tags: N-terminal GST; dsDNA, one strand shown. In outline:
as §1

For a further assay, the target named is T6, FEV (Homo sapiens, UniProt Q99581 1-238).
T6 sequence: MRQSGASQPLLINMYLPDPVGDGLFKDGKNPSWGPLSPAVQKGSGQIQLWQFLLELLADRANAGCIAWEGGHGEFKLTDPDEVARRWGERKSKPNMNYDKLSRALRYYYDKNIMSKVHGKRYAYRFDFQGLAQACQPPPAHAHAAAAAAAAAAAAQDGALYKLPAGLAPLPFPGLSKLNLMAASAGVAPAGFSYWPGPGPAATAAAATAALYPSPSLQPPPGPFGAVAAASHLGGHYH
The settings on record: protein: recombinant; tags: N-terminal GST; dsDNA, one strand shown. In outline: as §1

In another assay the target is ETV5 (Homo sapiens, UniProt P41161 1-510). The settings on record: protein: recombinant; tags: N-terminal GST; dsDNA, one strand shown. In outline: as §1
Sequence of ETV5 (P41161 whole entry): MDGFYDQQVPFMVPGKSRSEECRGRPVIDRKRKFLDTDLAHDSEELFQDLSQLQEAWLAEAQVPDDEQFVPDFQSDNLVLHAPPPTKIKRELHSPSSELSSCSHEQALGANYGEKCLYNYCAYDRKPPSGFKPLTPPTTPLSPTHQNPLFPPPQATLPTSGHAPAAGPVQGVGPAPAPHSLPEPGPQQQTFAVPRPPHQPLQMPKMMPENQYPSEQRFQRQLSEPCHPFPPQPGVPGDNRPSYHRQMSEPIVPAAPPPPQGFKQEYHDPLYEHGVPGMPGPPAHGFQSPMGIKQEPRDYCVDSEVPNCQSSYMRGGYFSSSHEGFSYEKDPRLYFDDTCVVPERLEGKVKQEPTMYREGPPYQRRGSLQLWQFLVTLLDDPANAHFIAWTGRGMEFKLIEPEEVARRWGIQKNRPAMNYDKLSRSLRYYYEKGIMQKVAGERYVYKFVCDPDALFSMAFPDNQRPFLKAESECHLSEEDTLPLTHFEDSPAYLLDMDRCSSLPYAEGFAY
Another assay has as its target HSF1 (Homo sapiens, UniProt Q00613 1-529). The note with it: protein: recombinant; tags: N-terminal GST; chain copies: 3; dsDNA, one strand shown. In outline:
as §1

For a further assay, the target named is T7, SPIC (Homo sapiens, UniProt Q8N5J4 1-248).
T7 sequence: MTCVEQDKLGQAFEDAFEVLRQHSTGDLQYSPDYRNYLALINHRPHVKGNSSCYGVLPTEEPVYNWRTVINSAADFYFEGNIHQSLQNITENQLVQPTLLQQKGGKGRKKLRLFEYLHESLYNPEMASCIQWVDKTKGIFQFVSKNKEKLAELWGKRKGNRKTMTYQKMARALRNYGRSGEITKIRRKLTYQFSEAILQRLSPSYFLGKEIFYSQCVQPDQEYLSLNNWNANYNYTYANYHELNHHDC
The note with it: protein: recombinant; tags: N-terminal GST; dsDNA, one strand shown. In a few lines: as §1

The next assay has as its target ELF4 (Homo sapiens, UniProt Q99607 1-663). The note with it: protein: recombinant; tags: N-terminal GST; dsDNA, one strand shown. In outline: as §1
The next assay has as its target T8, ELK4 (Homo sapiens, UniProt P28324-2 1-405).
T8 sequence: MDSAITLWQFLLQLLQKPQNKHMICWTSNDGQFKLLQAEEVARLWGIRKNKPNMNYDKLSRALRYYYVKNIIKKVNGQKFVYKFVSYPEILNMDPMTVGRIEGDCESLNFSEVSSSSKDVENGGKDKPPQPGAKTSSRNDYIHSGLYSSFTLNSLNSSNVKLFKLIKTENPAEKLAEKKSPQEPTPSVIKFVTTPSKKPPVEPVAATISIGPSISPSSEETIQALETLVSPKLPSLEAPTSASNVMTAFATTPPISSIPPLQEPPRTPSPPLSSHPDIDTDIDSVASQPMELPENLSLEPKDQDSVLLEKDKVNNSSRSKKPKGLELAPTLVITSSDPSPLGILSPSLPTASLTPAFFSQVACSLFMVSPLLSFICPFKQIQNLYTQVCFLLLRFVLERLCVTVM
The note with it: protein: recombinant; tags: N-terminal GST; dsDNA, one strand shown. In outline: as §1

The next assay addresses T9, ETV2 (Homo sapiens, UniProt O00321 1-342).
T9 sequence: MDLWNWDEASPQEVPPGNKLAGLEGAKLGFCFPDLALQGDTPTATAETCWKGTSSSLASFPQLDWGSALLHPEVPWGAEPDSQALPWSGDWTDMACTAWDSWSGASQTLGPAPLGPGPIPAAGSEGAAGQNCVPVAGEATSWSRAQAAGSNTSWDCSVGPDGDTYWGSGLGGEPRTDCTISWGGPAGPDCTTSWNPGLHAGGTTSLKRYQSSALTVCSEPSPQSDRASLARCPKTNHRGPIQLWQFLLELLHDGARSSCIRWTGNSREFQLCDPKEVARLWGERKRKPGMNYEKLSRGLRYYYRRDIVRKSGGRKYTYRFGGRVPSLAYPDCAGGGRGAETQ
The note with it: protein: recombinant; tags: N-terminal GST; dsDNA, one strand shown. In a few lines:
as §1

The target in a further assay is T10, ELF3 (Homo sapiens, UniProt P78545 1-371).
T10 sequence: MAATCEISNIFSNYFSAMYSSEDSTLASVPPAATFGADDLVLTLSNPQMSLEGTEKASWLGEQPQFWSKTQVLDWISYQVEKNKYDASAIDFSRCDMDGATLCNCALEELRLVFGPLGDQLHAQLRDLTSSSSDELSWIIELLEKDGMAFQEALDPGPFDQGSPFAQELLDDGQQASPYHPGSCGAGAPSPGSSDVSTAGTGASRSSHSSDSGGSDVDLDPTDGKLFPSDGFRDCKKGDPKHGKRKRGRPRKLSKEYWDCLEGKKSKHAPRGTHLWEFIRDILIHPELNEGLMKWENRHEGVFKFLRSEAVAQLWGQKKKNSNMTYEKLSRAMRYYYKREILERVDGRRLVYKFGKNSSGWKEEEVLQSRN
The note with it: protein: recombinant; tags: N-terminal GST; dsDNA, one strand shown. In a few lines: as §1

The next assay has as its target ETV1 (Homo sapiens, UniProt P50549 1-477). The note with it: protein: recombinant; tags: N-terminal GST; dsDNA, one strand shown. In outline:
as §1

Sequence of ELF1 (P32519 whole entry): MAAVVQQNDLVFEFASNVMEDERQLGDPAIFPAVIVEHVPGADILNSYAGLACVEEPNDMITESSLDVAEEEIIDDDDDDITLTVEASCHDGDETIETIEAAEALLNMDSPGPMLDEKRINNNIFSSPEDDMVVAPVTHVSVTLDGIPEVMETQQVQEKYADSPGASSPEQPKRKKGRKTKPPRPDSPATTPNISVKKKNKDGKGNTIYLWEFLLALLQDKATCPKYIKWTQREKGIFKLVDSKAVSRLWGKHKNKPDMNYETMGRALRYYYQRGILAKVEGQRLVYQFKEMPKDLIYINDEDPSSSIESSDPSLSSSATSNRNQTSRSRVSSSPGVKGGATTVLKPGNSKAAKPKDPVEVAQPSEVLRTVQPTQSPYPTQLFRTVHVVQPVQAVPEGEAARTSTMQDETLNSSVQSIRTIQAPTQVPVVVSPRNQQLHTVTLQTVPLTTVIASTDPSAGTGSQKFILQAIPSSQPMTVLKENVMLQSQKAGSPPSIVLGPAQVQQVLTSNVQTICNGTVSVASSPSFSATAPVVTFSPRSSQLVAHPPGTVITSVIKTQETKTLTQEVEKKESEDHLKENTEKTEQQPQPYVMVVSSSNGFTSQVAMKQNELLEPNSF
Sequence of ELF4 (Q99607 whole entry): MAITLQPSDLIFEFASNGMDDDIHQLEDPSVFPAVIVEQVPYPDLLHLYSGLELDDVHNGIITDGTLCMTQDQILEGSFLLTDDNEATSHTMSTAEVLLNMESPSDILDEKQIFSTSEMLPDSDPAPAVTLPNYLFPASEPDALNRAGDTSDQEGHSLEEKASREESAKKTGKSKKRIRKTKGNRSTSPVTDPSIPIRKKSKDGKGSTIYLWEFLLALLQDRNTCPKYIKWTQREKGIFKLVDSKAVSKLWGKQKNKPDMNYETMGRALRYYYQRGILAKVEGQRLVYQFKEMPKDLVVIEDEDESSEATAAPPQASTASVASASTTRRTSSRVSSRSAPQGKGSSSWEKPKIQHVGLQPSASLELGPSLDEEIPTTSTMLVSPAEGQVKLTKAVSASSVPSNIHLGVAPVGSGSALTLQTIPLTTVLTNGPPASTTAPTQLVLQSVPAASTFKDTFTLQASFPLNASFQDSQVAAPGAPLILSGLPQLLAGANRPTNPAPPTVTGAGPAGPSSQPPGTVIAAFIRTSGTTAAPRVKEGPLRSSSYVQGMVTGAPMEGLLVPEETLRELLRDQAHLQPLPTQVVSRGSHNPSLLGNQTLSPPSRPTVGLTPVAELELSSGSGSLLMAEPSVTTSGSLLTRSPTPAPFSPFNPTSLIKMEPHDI
Sequence of SPIB (Q01892 whole entry): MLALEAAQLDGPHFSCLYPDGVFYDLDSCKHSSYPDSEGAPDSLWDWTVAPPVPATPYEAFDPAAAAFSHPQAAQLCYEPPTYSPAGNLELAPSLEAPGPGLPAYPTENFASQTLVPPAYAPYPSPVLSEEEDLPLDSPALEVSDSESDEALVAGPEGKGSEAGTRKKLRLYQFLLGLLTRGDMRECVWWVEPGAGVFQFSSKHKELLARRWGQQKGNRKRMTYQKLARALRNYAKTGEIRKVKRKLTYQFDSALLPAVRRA
Sequence of ETV1 (P50549 whole entry): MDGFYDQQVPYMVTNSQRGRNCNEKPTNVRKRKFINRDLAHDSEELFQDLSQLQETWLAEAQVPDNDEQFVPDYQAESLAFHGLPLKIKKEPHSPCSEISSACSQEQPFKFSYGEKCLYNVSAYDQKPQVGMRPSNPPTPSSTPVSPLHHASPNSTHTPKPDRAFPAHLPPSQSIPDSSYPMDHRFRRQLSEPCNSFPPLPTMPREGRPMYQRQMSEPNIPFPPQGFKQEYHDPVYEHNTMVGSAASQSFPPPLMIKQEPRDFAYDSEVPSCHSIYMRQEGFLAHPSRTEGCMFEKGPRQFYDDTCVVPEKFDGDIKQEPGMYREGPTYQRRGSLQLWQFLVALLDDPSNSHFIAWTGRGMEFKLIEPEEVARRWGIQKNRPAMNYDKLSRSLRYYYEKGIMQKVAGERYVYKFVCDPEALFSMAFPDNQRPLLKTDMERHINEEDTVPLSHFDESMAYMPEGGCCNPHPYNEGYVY
Sequence of HSF1 (Q00613 whole entry): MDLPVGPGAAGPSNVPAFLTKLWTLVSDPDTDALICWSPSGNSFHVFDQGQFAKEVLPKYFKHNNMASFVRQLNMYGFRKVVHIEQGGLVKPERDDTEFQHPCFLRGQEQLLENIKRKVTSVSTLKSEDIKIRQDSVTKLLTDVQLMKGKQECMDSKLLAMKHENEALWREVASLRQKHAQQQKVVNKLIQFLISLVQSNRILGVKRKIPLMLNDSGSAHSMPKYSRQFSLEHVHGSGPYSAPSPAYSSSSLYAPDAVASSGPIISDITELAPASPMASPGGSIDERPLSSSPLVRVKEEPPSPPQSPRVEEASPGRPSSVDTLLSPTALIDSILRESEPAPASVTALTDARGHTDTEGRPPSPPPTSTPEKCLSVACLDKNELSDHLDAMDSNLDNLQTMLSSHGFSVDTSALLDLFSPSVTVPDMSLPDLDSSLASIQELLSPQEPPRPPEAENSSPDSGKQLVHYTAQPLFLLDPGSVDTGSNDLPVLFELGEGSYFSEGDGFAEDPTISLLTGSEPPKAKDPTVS

As for GCTCGT, the binding signal with FLI1 is 1.19 fold enrichment (6-mer frequency, TF over GST control); with ELK1, 1.16 fold enrichment (6-mer frequency, TF over GST control); in the assay with GABPA, 1.26 fold enrichment (6-mer frequency, TF over GST control); with ERG, 1.12 fold enrichment (6-mer frequency, TF over GST control); with ELF1, 1.15 fold enrichment (6-mer frequency, TF over GST control); in the assay with EHF, 1.14 fold enrichment (6-mer frequency, TF over GST control). Moreover, the binding signal with SPI1 is 1.12 fold enrichment (6-mer frequency, TF over GST control); with SPIB it was 1.16 fold enrichment (6-mer frequency, TF over GST control); in the assay with FEV, 1.06 fold enrichment (6-mer frequency, TF over GST control); in the assay with ETV5 it was 1.17 fold enrichment (6-mer frequency, TF over GST control); in the assay with HSF1 it was 1.07 fold enrichment (6-mer frequency, TF over GST control); with SPIC, 1.14 fold enrichment (6-mer frequency, TF over GST control). Further, the binding signal with ELF4 was 1.24 fold enrichment (6-mer frequency, TF over GST control); with ELK4, 1.11 fold enrichment (6-mer frequency, TF over GST control); with ETV2 it was 1.29 fold enrichment (6-mer frequency, TF over GST control); with ELF3, 1.16 fold enrichment (6-mer frequency, TF over GST control); with ETV1 it was 1.15 fold enrichment (6-mer frequency, TF over GST control).
